Each structure is given as a SMILES string. Records with an inconclusive call do not appear. A call without a number means that no potency is given here. Active and inactive are the calls of the source. The call rests on the fitted dose curve; in most records, active means well fitted activation curve with a large enough effect; inconclusive means small, poorly fitted or top-dose-only effect; inactive means flat fitted curve, though single readings scatter.
Potency means the concentration at half of the fitted maximal effect.

Chain of Pyruvate kinase PKM (Homo sapiens) (P14618 whole entry, looked up, canonical isoform): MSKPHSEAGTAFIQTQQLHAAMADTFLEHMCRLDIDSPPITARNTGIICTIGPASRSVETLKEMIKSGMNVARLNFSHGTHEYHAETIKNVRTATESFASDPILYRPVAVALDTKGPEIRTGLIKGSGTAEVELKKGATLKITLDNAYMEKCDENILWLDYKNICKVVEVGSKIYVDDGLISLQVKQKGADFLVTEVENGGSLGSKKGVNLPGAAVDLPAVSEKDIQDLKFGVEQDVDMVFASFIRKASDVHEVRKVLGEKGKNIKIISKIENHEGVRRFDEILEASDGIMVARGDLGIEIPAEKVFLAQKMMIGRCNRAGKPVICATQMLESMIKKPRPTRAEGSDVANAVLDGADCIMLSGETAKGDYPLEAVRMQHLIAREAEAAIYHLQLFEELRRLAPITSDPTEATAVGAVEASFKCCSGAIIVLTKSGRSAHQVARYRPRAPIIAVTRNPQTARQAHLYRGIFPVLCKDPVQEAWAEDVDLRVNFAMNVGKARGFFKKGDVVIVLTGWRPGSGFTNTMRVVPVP

This experiment deals with Pyruvate kinase PKM (Homo sapiens) (UniProt P14618). In words: Confirmation Concentration-Response Assay for Activators of Human Muscle isoform 2 Pyruvate Kinase: for Probe SAR. Further: nearly all actives have a fitted effect of over 60% in size. Particulars: purified PKM2, ATP generation, Kinase-Glo luminescence; series mostly up to 57.5 µM. The source says:
NIH Chemical Genomics Center [NCGC]
Matthew G. Vander Heiden, M.D., Ph.D. [Harvard Medical School, 77 Avenue Louis Pasteur, Boston, MA 02115]
Human pyruvate kinase muscle 2 (hPK-M2) enzyme was supplied as a highly purified (>95% pure) preparation from Harvard Medical School and assayed for its ability to generate ATP from ADP using phosphoenolpyruvate (PEP) as a substrate. ATP generation was detected in a coupled reaction by luciferase-mediated luminescence, an ATP-dependent process. […] The enzyme was assayed at an intermediate level of activity to screen for both inhibitors and activators.
NCGC Assay Protocol Summary:
Three uL of substrate mix (at r.t.) in assay buffer (50 mM Imidazole pH7.2, 50 mM KCl, 7 mM MgCl2, 0.01% Tween 20, 0.05% BSA) was dispensed into white solid bottom 1,536 well microtiter plates so that the final concentrations of substrates in the assay were 0.1 mM ADP and 0.5 mM PEP. 23 nL of compound were delivered by a pin tool and 1 uL of enzyme mix (final concentration of 0.1 nM) in assay buffer (4 degree Celsius) was added. Plates were incubated at room temperature for 1 hour. Two uL of detection mix (Kinase-Glo, Promega; at 4 degree Celsius protected from light) was added and luminescence read by a ViewLux (Perkin Elmer) at 1 second exposure/plate. Data were normalized to the uninhibited (column 3) and AC100 inhibition (no enzyme in column 2). To monitor activation, the first column contained a titration of the activator, NCGC00031955-03 (16-point 1:2 dilutions in duplicate starting at 57 uM) and the first 16 rows of column 4 contained 57 uM of NCGC00031955-03.
(In general: In Kinase-Glo more light means more ATP remaining.)
Regarding `O=C1c2ccccc2C(=O)N1c1cccc2cnccc12`, the Potency entry is “inactive”.
`O=C1CCc2cc(S(=O)(=O)Nc3cccc(C(F)(F)F)c3)ccc2N1`: the Potency was 13 µM (active).
Turning to `N#Cc1ccccc1OC1=NS(=O)(=O)c2ccccc21`, the Potency entry was “inactive”.
Regarding `Cc1ccccc1OC1=NS(=O)(=O)c2ccccc21`, the Potency result was “inactive”.
Take `O=C1c2ccccc2C(=O)N1c1ccc2ccccc2n1`: the Potency entry is “inactive”.
`Cc1ccc2nc(-c3ccco3)c(Nc3ccccc3)n2c1`: the Potency entry is “inactive”.
For the compound `CSc1cc2c(s1)c1cnn(Cc3cccc(O)c3)c(=O)c1n2C`, the Potency was 0.0411 µM (active).
The same measure for `COc1cc(F)c(S(=O)(=O)N2CCCN(S(=O)(=O)c3ccc(NC(C)=O)cc3)CC2)c(F)c1`: 16.3 µM (active); for `Cc1ccc2nc(-c3ccc(C)o3)c(Nc3ccc(Cl)cc3)n2c1`: “inactive”.
On to `Cc1ccc(NS(=O)(=O)c2ccc(N3CCCC3=O)cc2)cc1C`, for which the Potency entry was “inactive”.
The same measure for `O=C1c2ccccc2C(=O)N1c1ccccn1`: “inactive”; for `O=C1c2ccccc2C(=O)N1c1nccs1`: “inactive”; for `CC(=O)Nc1ccc(S(=O)(=O)N2CCCN(S(=O)(=O)c3ccc4c(c3)OCCO4)CC2)cc1`: 4.11 µM (active).
In the case of `O=C1CCc2cc(S(=O)(=O)Nc3ccncc3)ccc2N1`, the Potency entry was “inactive”.
As for `COc1cc(F)c(S(=O)(=O)N2CCN(S(=O)(=O)c3ccc(NC(C)=O)cc3)CC2)c(F)c1`, the Potency is 13 µM (active).
The same measure for `O=C(O)c1ccccc1OC1=NS(=O)(=O)c2ccccc21`: “inactive”; for `O=C1CCc2cc(S(=O)(=O)Nc3ccc(-c4ccccc4)cc3)ccc2N1`: “inactive”.
As to `Cn1c2cc(S(C)=O)sc2c2cnn(Cc3cccc(O)c3)c(=O)c21` (stereo not given), the Potency was 0.13 µM (active).
Under `COc1cc(F)c(S(=O)(=O)N2CCN(S(=O)(=O)c3ccco3)CC2)c(F)c1` stands 0.183 µM (active).
Consider `COc1cccc(N2C(=O)c3ccccc3C2=O)n1`, for which the Potency result was “inactive”.
`Cc1ccc(NS(=O)(=O)c2ccc3c(c2)CCC(=O)N3)cc1F`: the Potency is 0.517 µM (active).
Under `O=C1CCc2cc(S(=O)(=O)Nc3ccc(F)c(Cl)c3)ccc2N1` stands 0.291 µM (active); under `O=C1c2ccccc2C(=O)N1c1cncc2ccccc12`, “inactive”.
For `O=S(=O)(c1cccc(O)c1)N1CCN(S(=O)(=O)c2c(F)cccc2F)CC1`, the Potency was 0.58 µM (active).
Consider `Cc1cc(C)n2c(Nc3ccccc3)c(-c3ccc(C)o3)nc2n1`, for which the Potency is 16.3 µM (active).
The same measure for `O=C1CCc2cc(S(=O)(=O)Nc3ccccc3Cl)ccc2N1`: 18.3 µM (active); for `Cc1ccc(NC(=O)c2ccc3c(c2)CCC(=O)N3)cc1C`: “inactive”; for `COc1cccc(NS(=O)(=O)c2ccc3c(c2)CCC(=O)N3)c1`: 5.17 µM (active).
Regarding `Cc1ccccc1NS(=O)(=O)c1ccc2c(c1)CCC(=O)N2`, the Potency is 11.6 µM (active).
With `Cc1ccc(NS(=O)(=O)c2ccc(Cl)cc2)cc1C`, the Potency was 23.1 µM (active).
Regarding `Nc1cccc(S(=O)(=O)N2CCN(S(=O)(=O)c3ccc4c(c3)OCCO4)CC2)c1`, the Potency was 0.0919 µM (active).
As to `Cc1ccc(C)c(OC2=NS(=O)(=O)c3ccccc32)c1`, the Potency entry was “inactive”.
Regarding `Cc1ccc(NS(=O)(=O)c2cc3c(cc2/C=C/c2ccccc2)NC(=O)CO3)cc1C`, the Potency entry is “inactive”.
Turning to `Cc1ccc2nc(-c3ccc(C)o3)c(Nc3ccc(F)cc3)n2c1`, the Potency entry was “inactive”.
On to `O=C1c2ccccc2C(=O)N1c1cccc2cccnc12`, for which the Potency result was “inactive”.
For `O=C1c2ccccc2C(=O)N1c1cc(=O)c2ccccc2[nH]1`, the Potency entry is “inactive”.
Under `Nc1cccc(S(=O)(=O)N2CCN(S(=O)(=O)c3c(F)cccc3F)CC2)c1` stands 0.13 µM (active).
The same measure for `Cc1ccn2c(NC3CCCCC3)c(-c3ccc(C)o3)nc2c1`: “inactive”.
On to `Cc1ccc(-c2nc3ccccn3c2Nc2ccc(F)cc2)o1`, for which the Potency entry is “inactive”.
For the compound `O=S1(=O)N=C(OCc2ccccc2)c2ccccc21`, the Potency result is “inactive”.

Source of the values: PubChem BioAssay AID2533 (National Center for Advancing Translational Sciences (NCATS), 2010).
